Experimental data as given in the supplement of paper PMC11865577.
Structures can show the parent of a compound that is named as a salt.

Each compound was assayed on hsa-mir-21 loop (assay: normalised indicator fluorescence (fraction of RNA + indicator signal without compound); higher = less displacement of indicator (weaker competition)). Conditions: compound concentration: 5 uM; 30 min; indicator: TO-PRO-1 0.1 uM; RNA concentration: 0.1 uM.
Procedure, shortened: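 For the displacement screen, RNA and a TO-PRO-1 or TO-PRO-3 indicator were held in 20 mM phosphate pH 7.0 with 20 mM NaCl and 80 mM KCl in 96-well plates. After adding 0.25 μL of each 1 mM DMSO stock (about 5 uM final) and waiting 30 min, fluorescence was measured on an Infinite 200 PRO with excitation at 485 or 620 nm. Each value is the mean of two independent experiments, expressed as blank-subtracted indicator fluorescence relative to the no-compound RNA-plus-indicator signal.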
`CC(=O)Oc1c(C)c(C)c2c(c1C)CCC(C)(CCC[C@H](C)CCC[C@H](C)CCCC(C)C)O2` (stereo not given in full) [Vitamin E Acetate] showed a normalised indicator fluorescence of 0.923. `COc1nccnc1NS(=O)(=O)c1ccc(NC(=O)/C=C/c2ccc([N+](=O)[O-])s2)cc1` [Necrosulfonamide] gave a normalised indicator fluorescence of 0.985. In the case of `CN(NC(=O)CC(=O)NN(C)C(=S)c1ccccc1)C(=S)c1ccccc1` [Elesclomol], the normalised indicator fluorescence is reported as 1.06. `O=c1ccc2ccc(O)cc2o1` [7-Hydroxycoumarin] gave a normalised indicator fluorescence of 1.05. Work on `O=C(O)/C=C/c1ccc(Cn2ccnc2)cc1` [Ozagrel hydrochloride] yielded a normalised indicator fluorescence of 1.01. With `Fc1ccc(-c2nc3n(c2-c2ccncc2)CCS3)cc1` the normalised indicator fluorescence was 0.993. Compound `O=[N+]([O-])c1ccc(-c2nc(-c3ccc(F)cc3)c(-c3ccncc3)[nH]2)cc1` has a normalised indicator fluorescence of 0.973. `OC[C@H]1O[C@@H](Oc2ccc(O)cc2)[C@H](O)[C@@H](O)[C@@H]1O` [Arbutin] showed a normalised indicator fluorescence of 1.01. `COc1ccc(O)cc1` [4-Methoxyphenol] was tested, and the normalised indicator fluorescence was 0.99. `CCNC(=O)c1noc(-c2cc(C(C)C)c(O)cc2O)c1-c1ccc(CN2CCOCC2)cc1` [Luminespib] showed a normalised indicator fluorescence of 1.03. With `O=c1cc(-c2ccc(O)cc2)oc2cc(O)cc(O)c12` [Apigenin] the normalised indicator fluorescence was 0.934. Work on `O=C1O[C@H]([C@@H](O)CO)C(O)=C1O` [L(+)-Ascorbic acid] yielded a normalised indicator fluorescence of 0.953. `O=c1ncn2nc(Sc3ccc(F)cc3F)ccc2c1-c1c(Cl)cccc1Cl` [Neflamapimod] gave a normalised indicator fluorescence of 0.973. In the case of `Cc1cccc(CC(=O)N2CCc3c2ccc(-c2cn(C)c4ncnc(N)c24)c3F)n1`, the normalised indicator fluorescence is reported as 1. With `CC(=O)O[C@H]1C[C@@]2(C)[C@@H](C[C@@H](O)[C@H]3[C@@]4(C)CC[C@@H](O)[C@@H](C)[C@@H]4CC[C@@]32C)/C1=C(\CCC=C(C)C)C(=O)O` [Sodium fusidate] the normalised indicator fluorescence was 0.986. Compound `CC(=O)CCCCn1c(=O)c2c(ncn2C)n(C)c1=O` [Pentoxifylline] has a normalised indicator fluorescence of 1.02. Work on `Cc1c(C)c2c(c(C)c1O)CC[C@@](C)(CCC[C@H](C)CCC[C@H](C)CCCC(C)C)O2` [Vitamin E] yielded a normalised indicator fluorescence of 0.956. `O=C(NC(Cc1cc(=O)[nH]c2ccccc12)C(=O)O)c1ccc(Cl)cc1` (stereo not given) [Rebamipide] was tested, and the normalised indicator fluorescence was 0.99. `NC(=O)c1ccc(N(C(N)=O)c2c(F)cccc2F)nc1-c1ccc(F)cc1F` gave a normalised indicator fluorescence of 0.905. `CC(C)OC(=O)CCC/C=C\C[C@@H]1[C@@H](CC[C@@H](O)CCc2ccccc2)[C@H](O)C[C@@H]1O` [Latanoprost] showed a normalised indicator fluorescence of 0.985. `CCCC(C(=O)OCCN(CC)CC)(c1ccccc1)c1ccccc1` [Proadifen hydrochloride] was tested, and the normalised indicator fluorescence was 0.923. `COC1=C2C[C@@H](C)C[C@H](OC)[C@H](O)[C@@H](C)/C=C(\C)[C@H](OC(N)=O)[C@@H](OC)/C=C\C=C(/C)C(=O)NC(=CC1=O)C2=O` [Geldanamycin] showed a normalised indicator fluorescence of 1.04. Compound `COc1ccc(C(=C2C(=O)Nc3ccccc32)c2ccc(OC)cc2)cc1` has a normalised indicator fluorescence of 0.92. With `O=C1C[C@@H](c2ccc(O)cc2)Oc2cc(O)cc(O)c21` [Naringenin] the normalised indicator fluorescence was 0.942. With `[I-].[K+]` [Potassium iodide] the normalised indicator fluorescence was 1.11. `CO[C@H]1/C=C/O[C@@]2(C)Oc3c(C)c(O)c4c(c3C2=O)C2=NC3(CCN(CC(C)C)CC3)NC2=C(NC(=O)/C(C)=C\C=C\[C@H](C)[C@H](O)[C@@H](C)[C@@H](O)[C@@H](C)[C@H](OC(C)=O)[C@@H]1C)C4=O` [Rifabutin] gave a normalised indicator fluorescence of 1.03. `O=C(O)/C=C/c1ccc(Cn2ccnc2)cc1` [Ozagrel] gave a normalised indicator fluorescence of 0.996. With `CC1(C)OC(=O)C=C[C@]2(C)[C@H]3CC[C@@]4(C)[C@H](c5ccoc5)OC(=O)[C@H]5O[C@]54[C@]3(C)C(=O)C[C@@H]12` [Obacunone] the normalised indicator fluorescence was 1.06. Compound `NNC(=O)c1ccncc1` [Isoniazid] has a normalised indicator fluorescence of 0.967. Work on `CC1=NN(c2ccccc2)C(=O)C1` [Edaravone] yielded a normalised indicator fluorescence of 1.07. `CC(C)(O)[C@@H]1CC[C@](C)([C@H]2[C@@H](O)C[C@@]3(C)[C@@H]4C[C@H](O)[C@H]5C(C)(C)[C@@H](O[C@@H]6OC[C@@H](O)[C@H](O)[C@H]6O[C@@H]6O[C@H](CO)[C@@H](O)[C@H](O)[C@H]6O)CC[C@@]56C[C@@]46CC[C@]23C)O1` [Astragaloside III] gave a normalised indicator fluorescence of 1.01. For `O=C(Nc1ccc2[nH]nc(-c3ccncc3)c2c1)[C@@H]1CCN(CC(=O)N2CCN(c3ccc(-c4ncccn4)cc3)CC2)C1`, the normalised indicator fluorescence was 1.02. `O=C(COc1ccc(Cl)cc1)NC1CCC(NC(=O)COc2ccc(Cl)cc2)CC1` (stereo not given) gave a normalised indicator fluorescence of 0.954. In the case of `Oc1cc(O)c2c(c1)O[C@H](c1ccc(O)c(O)c1)[C@@H](O)C2` [Cianidanol], the normalised indicator fluorescence is reported as 0.93. With `C[C@@H]1O[C@@H](O[C@@H]2[C@@H](O)[C@H](OCCc3ccc(O)c(O)c3)O[C@H](CO)[C@H]2OC(=O)/C=C/c2ccc(O)c(O)c2)[C@H](O)[C@H](O)[C@H]1O` [Verbascoside] the normalised indicator fluorescence was 1.13.
